Experimental data as given in PubChem BioAssay AID1845 (The Scripps Research Institute Molecular Screening Center, 2009).
Among all 290,000 compounds or so, about 490 (0.17%) were called active. The full list was thinned out, with actives kept by preference. Unmarked numbers belong to inactive results. Cut-off read from the data, not from the text of the source: active = inhibition above about 37%; inactive = the rest.

Test: DNA intercalator displacement agents – biochemical, FID fluorescence, artefact control for HCV NS3 helicase inhibitor project, primary screen (AID 1845);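 note: 0% = vehicle and 100% = reference compound; higher means more ethidium bromide displaced from hairpin DNA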
Settings: DNA fluorescent intercalator displacement, at 7.9 µM, hits give high values
Compound Cc1ccc2c(c1)N(CC(=O)N1CCC(O)CC1)C(=O)CO2 has an inhibition of -5.64%.
Cc1ccc(C(C(=O)NCC2CCCO2)N(C(=O)c2snc(C(N)=O)c2N)c2ccc(C(C)C)cc2)o1 (stereo unspecified) showed an inhibition of -41%.
In the case of CCCNC(=O)c1ccc(N2CCC3(CC2)CC(c2ccc(Cl)cc2)=NO3)c([N+](=O)[O-])c1, the inhibition is reported as -20%.
With CCOC(=O)c1c(NC(=O)C2CCN(S(=O)(=O)c3ccc(Cl)cc3)CC2)sc2c1CCCC2 the inhibition was 43.9% (active).
For CCC1CCCCN1CCCNC(=O)c1cc2c(Cl)nc3ccccc3c2s1 (stereo unspecified), the inhibition was 43.6% (active).
Work on CC1CN(C(=O)CCC(=O)NCc2cccnc2)c2ccccc2O1 (stereo unspecified) yielded an inhibition of -10.2%.
For CN(C)c1nc(Nc2ccc(Cl)c(Cl)c2)nc(N(C)C)n1, the inhibition was -4.12%.
For CCOc1ccc(NC(=O)c2ccc(NC(=O)C3CCCO3)cc2)cc1 (stereo unspecified), the inhibition was -28.7%.
For CC1CC(C)CN(S(=O)(=O)c2cccc3nonc23)C1 (stereo unspecified), the inhibition was -7.76%.
Compound CCOC(=O)c1c(NC(=S)NC)sc2c1CCCC2 has an inhibition of -4.6%.
For Nc1nc(Nc2ccccc2)nc(NCCO)c1[N+](=O)[O-], the inhibition was -6.38%.
With CCCCNC(=O)C1(O)c2ccccc2NC(=O)N1c1ccc(Cl)cc1 (stereo unspecified) the inhibition was -11.7%.
In the case of O=C(NCCN1CCOCC1)c1ccc2c(c1)ncn2C1CCCC1, the inhibition is reported as -5.28%.
For O=C1c2ccccc2C(=O)c2c1cccc2N1CCN(Cc2ccccc2)CC1, the inhibition was 8.12%.
In the case of C#CCOCCOCCOCCNc1nc(N2CCN(C(=O)C(Cc3ccc(O)cc3)n3cc(C(N)CC(C)C)nn3)CC2)nc(N2CCN(C(=O)C(Cc3ccc(O)cc3)n3cc(C(N)C(C)CC)nn3)CC2)n1 (stereo unspecified), the inhibition is reported as 46.3% (active).
For Cc1cc(OCC(=O)N2CCN(c3ncccn3)CC2)ccc1Cl, the inhibition was -46.1%.
Work on COc1cccc(N(CC(=O)NC2CCCC2)C(=O)CCCC(=O)Nc2ccccn2)c1 yielded an inhibition of -30.3%.
With NC(=O)COC(=O)c1ccc2c(c1)C(=O)N(Cc1ccco1)C2=O the inhibition was -2.94%.
With COc1cccc(CNc2nc(C(F)(F)F)nc3ccccc23)c1 the inhibition was -5.57%.
O=C1NC(c2ccc(-c3ccccc3[N+](=O)[O-])o2)C(C(=O)c2ccc(Cl)cc2)C(O)(C(F)(F)F)N1 (stereo unspecified) showed an inhibition of -16.8%.
COCCNC(=O)c1ccc(S(=O)(=O)c2ccc(Cl)cc2)c(NC(C)=O)c1 showed an inhibition of 0.74%.
With CC(C)C[C@H]1CN=C(Nc2ccccc2)N1CC1CCCCC1 the inhibition was 3.71%.
With O=C(C1CC(=O)N(c2ccc(F)cc2)C1)N1CCN(c2ccccc2)CC1 (stereo unspecified) the inhibition was -24.8%.
C/C(=N\Nc1cccc(C(=O)O)c1)c1ccc2c(c1)Nc1ccccc1S2 gave an inhibition of -16.1%.
COc1ccc(Br)cc1CN(C)CC(=O)Nc1cc([N+](=O)[O-])ccc1OC gave an inhibition of 0.14%.
Work on O=C(NCCN1CCN(C(=O)c2cccc([N+](=O)[O-])c2)CC1)C(=O)NCc1ccc(Cl)cc1 yielded an inhibition of -23.5%.
With CCCCCCc1cc2cc(-c3nnc(-c4cccc(OC)c4)o3)c(=O)oc2cc1O the inhibition was 0.28%.
In the case of Cc1c2cnn(CC(=O)NCCCN3CC(C)CC(C)C3)c(=O)c2c(C)n1Cc1ccc(Cl)cc1 (stereo unspecified), the inhibition is reported as 37.1% (active).
With O=C(Cn1ccc2cc(S(=O)(=O)N3CCCC3)ccc21)NCc1ccccc1 the inhibition was -16.4%.
CC(C)c1ccc(Nc2nnc(SCC(=O)c3nnc(-c4ccccc4)o3)s2)cc1 gave an inhibition of -16.9%.
Compound CN1CCN(S(=O)(=O)c2cccc(C(=O)Nc3cccc(S(N)(=O)=O)c3)c2)CC1 has an inhibition of 12.4%.
O=S1(=O)N=C(N(CCO)/N=C/c2ccccc2F)c2ccccc21 gave an inhibition of -16.3%.
For Cc1ccc(-n2c(SCC(=O)NCCC3=CCCCC3)nc3n[nH]c(C)c3c2=N)cc1Cl, the inhibition was -27.4%.
Compound COc1ccccc1/C=N/Nc1nc(C)c(C(C)=O)s1 has an inhibition of -19.2%.
Compound CSc1ncc(C(=O)Nc2ccc(C)cc2C)c(C)n1 has an inhibition of -12.3%.
CC(C)c1cc(C(=O)N/N=C/C(Br)=C/c2ccccc2)n[nH]1 gave an inhibition of -26.4%.
For Cc1cc(C)c2nc3nc(C)cc(C)c3c(N)c2c1, the inhibition was 62.7% (active).
O=C(c1c(F)cccc1F)N1CCN(c2ncc(Br)cn2)CC1 gave an inhibition of -20.1%.
CCC(C(=O)NCCC(C)C)N(Cc1ccccc1Cl)C(=O)c1snc(C(N)=O)c1N (stereo unspecified) showed an inhibition of -29.9%.
With CN(C)C(=O)CCC(=O)N1CCCCC1C(=O)Nc1ccc(Oc2ccccc2F)cc1 (stereo unspecified) the inhibition was -34%.
With CCOC(=O)C1(Cc2ccccc2C)CCCN(C(=O)c2ccc(COC)o2)C1 (stereo unspecified) the inhibition was -43.4%.
O=C(c1ccc(Cn2cc([N+](=O)[O-])cn2)o1)N1CCCC1 gave an inhibition of -4.09%.
With CN1CCN(c2ccc(S(=O)(=O)N3CCCCC3)cc2NC(=O)Cc2ccccc2F)CC1 the inhibition was 17.4%.
In the case of Cc1ccc(C(=O)N/C(=C/c2ccc(-c3cccc([N+](=O)[O-])c3)o2)C(=O)NCCCN(C)C)cc1, the inhibition is reported as 41.5% (active).
COc1ccccc1N(CC(=O)Nc1ccccc1C(=O)N1CCCC1)S(C)(=O)=O showed an inhibition of -10.3%.
In the case of c1ccc2cc3c(NCCN4CCOCC4)ccnc3cc2c1, the inhibition is reported as 63.9% (active).
For O=C(CSc1nc2nccnc2c(=O)n1Cc1cccs1)Nc1ccccc1F, the inhibition was -11.4%.
Compound Cc1ccc(S(=O)(=O)NC2CCCCCC2)cc1C(N)=O has an inhibition of -7.28%.
C#CCOCCOCCOCCNc1nc(N2CCN(C(=O)[C@H](Cc3ccc(O)cc3)n3cc(C(N)CC(C)C)nn3)CC2)nc(N2CCN(C(=O)[C@H](CCC(=O)O)n3cc(C(N)[C@H](C)CC)nn3)CC2)n1 (stereo partly specified) showed an inhibition of 17.7%.
CC(=O)c1sc(N/N=C/c2ccc(C(C)C)cc2)nc1C gave an inhibition of 4.61%.
Work on CN(C)C(=O)c1ccc(NC(=O)c2ccccc2-c2ccccc2)cc1 yielded an inhibition of -15.1%.
With CN(CCO)S(=O)(=O)c1ccc2c(c1)C(=O)c1cc(S(=O)(=O)N(C)CCO)ccc1-2 the inhibition was 0.99%.
In the case of COc1ccc(CCNC(=O)C(=O)NCC2OCCN2S(=O)(=O)c2ccc(F)cc2)cc1OC (stereo unspecified), the inhibition is reported as -32.4%.
With CCOc1ccc(C(O)Cn2c(=N)n(CCN3CCCCC3)c3ccccc32)cc1 (stereo unspecified) the inhibition was 40.9% (active).
CCc1ccc(-c2cc(C(=O)NN3CCN(C)CC3)c3ccccc3n2)cc1 gave an inhibition of 16.5%.
For COc1ccccc1N1CCN(c2ncnc3sc(C)c(-c4ccccc4)c23)CC1, the inhibition was -38.6%.
With CC1CN(C(=O)CCC(=O)NCCCN2CCC(Cc3ccccc3)CC2)c2cc(Cl)ccc2O1 (stereo unspecified) the inhibition was 41.2% (active).
CCCCc1nc(SCC(=O)Nc2nnc(C(C)C)s2)n[nH]1 showed an inhibition of -16.5%.
CC(CCc1ccc(O)cc1)NCc1ccc(Cl)cc1Cl (stereo unspecified) showed an inhibition of 12.2%.
With O=C(Nc1ccccc1F)c1ccc(Cn2cc(Br)cn2)cc1 the inhibition was -14.8%.
CCN(CC)CCNC(=O)Cn1cnc2sc(C)c(S(=O)(=O)N3CCOCC3)c2c1=O showed an inhibition of 11.1%.
In the case of CCC1OC(c2ccc([N+](=O)[O-])cc2)=Nc2ccccc21 (stereo unspecified), the inhibition is reported as 0.06%.
For CCOC(=O)C(NS(=O)(=O)c1ccc(C)cc1)(C(F)(F)F)P(=O)(OCC(C)C)OCC(C)C (stereo unspecified), the inhibition was -11.5%.
With O=C(Cn1c(NCCO)nc2ccccc21)c1ccc(Cl)cc1Cl the inhibition was 8.95%.
In the case of COc1cccc(NC(=O)Cn2cnc3sc(C)c(S(=O)(=O)N4CCN(C)CC4)c3c2=O)c1, the inhibition is reported as 26.6%.
NC(=O)C1CCN(Cc2nc3c(Br)cc(Br)cc3c(=O)[nH]2)CC1 gave an inhibition of -3.04%.
Cc1cc(C)c2c(Cn3ccnc3)cc(=O)oc2c1 showed an inhibition of -1.43%.
For CCn1nnnc1SCC(=O)Nc1ccc(N(C)C)cc1, the inhibition was -4.25%.
With NS(=O)(=O)c1ccc(CCNc2nc(C(F)(F)F)nc3ccccc23)cc1 the inhibition was -2.69%.
For CCN(CC)S(=O)(=O)c1ccc(N2CCOCC2)c(NC(=O)C2CSC3(C)CCC(=O)N23)c1 (stereo unspecified), the inhibition was -32.7%.
Compound Cc1cccc(OCC(=O)NCCCNC(=O)c2ccccn2)c1 has an inhibition of -16.1%.
With C#CCOCCOCCOCCNc1nc(N2CCN(C(=O)[C@H](C(C)C)n3cc(CCO)nn3)CC2)nc(N2CCN(C(=O)[C@H]([C@@H](C)CC)n3cc(CCCN=C(N)N)nn3)CC2)n1 the inhibition was 21.4%.
With NC(=O)C1CC(=O)N(c2ccc(OCC(=O)NCc3ccccc3)cc2)C1 (stereo unspecified) the inhibition was -4.26%.
For CC(C)(C)OC(=O)CNC(=O)c1[nH]cnc1C(=O)N[C@@H](Cc1ccccc1)C(=O)OCc1ccccc1, the inhibition was -34.4%.
In the case of COc1ccc(-c2noc(C(C)NS(=O)(=O)c3ccc(NC(C)=O)cc3)n2)cc1 (stereo unspecified), the inhibition is reported as -8%.
Cc1cc(=O)oc2c3c(cc(OCC(=O)NCCC(=O)N[C@@H](C)C(=O)O)c12)OC(C)(C)CC3 gave an inhibition of -35.5%.
For CN(C)CCNC(=O)/C(=C/c1cccc([N+](=O)[O-])c1)NC(=O)c1ccccc1, the inhibition was 14.4%.
Cc1cc(C)n(CCNS(=O)(=O)c2ccc(Cl)cc2)n1 gave an inhibition of -8.78%.
Cc1sc2nc(SCCO)n(-c3ccccc3)c(=O)c2c1C gave an inhibition of -17.8%.
S=C(Nc1ccc(Cl)cc1Cl)N1CCCC1 gave an inhibition of 0.9%.
Work on Clc1nc(NC2CCCC2)nc(N2CCOCC2)n1 yielded an inhibition of -6.99%.
